Sampled rows, rich in hits. Any-hit rate of the full collection: about 0.86%.
IDE inh: human IDE inhibitors in live cells, primary screen, fluorescence polarization, HEK cells, FAbetaB substrate; FAbetaB cleavage; inhibition, % at 5.59 µM; 0.41% of 320,000 active; AID 434962, 2010;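 active means percent inhibition above the average of all tested compounds plus 3 SD, set per screening campaign, cut at about 16% in these data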;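 further: IDE supplied by intact live HEK cells; FP after avidin binding of uncleaved biotin substrate so inhibition keeps polarization high; 0% = DMSO wells and 100% = 60 µM reference IDE inhibitor Ii1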
TLR4-MyD88 BLA: inhibitors of TLR4-MyD88 association in cells, primary screen, cell-based, HeLa CL3-4, BLA complementation, FRET ratio; Toll-like receptor 4 (Homo sapiens) + Myeloid differentiation primary response protein …; HeLa CL3-4 TLR4/MyD88 BLA complementation; inhibition, % at 8.4 µM; 0.18% of 200,000 active; AID 861, 2007; in the data active means inhibition above about 25%;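 further: 0% = vehicle and 100% = reference inhibitor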
TLR9-MyD88 block: inhibitors of TLR9-MyD88 association in cells, primary screen, cell-based, CHO, BLA complementation, fluorescence; Toll-like receptor 9 (Homo sapiens) + Myeloid differentiation primary response protein …; CCF4 FRET ratio; inhibition, % at 4.98 µM; 0.21% of 340,000 active;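 active means inhibition above the mean over all tested compounds plus 3 SD, cut at about 21% in these data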;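 further: 0% = DMSO only wells and 100% = clavulanate BLA inhibitor control wells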
Target sequence (Q99836 whole entry, looked up): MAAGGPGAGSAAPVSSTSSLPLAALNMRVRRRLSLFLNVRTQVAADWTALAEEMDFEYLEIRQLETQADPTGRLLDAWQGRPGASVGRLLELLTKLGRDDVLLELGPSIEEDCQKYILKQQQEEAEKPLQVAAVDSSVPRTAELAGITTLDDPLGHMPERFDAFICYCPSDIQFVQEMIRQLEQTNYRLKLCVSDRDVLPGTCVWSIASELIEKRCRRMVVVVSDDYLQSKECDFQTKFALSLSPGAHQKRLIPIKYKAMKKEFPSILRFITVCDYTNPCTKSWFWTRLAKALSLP
Target sequence (Q9NR96 whole entry, looked up): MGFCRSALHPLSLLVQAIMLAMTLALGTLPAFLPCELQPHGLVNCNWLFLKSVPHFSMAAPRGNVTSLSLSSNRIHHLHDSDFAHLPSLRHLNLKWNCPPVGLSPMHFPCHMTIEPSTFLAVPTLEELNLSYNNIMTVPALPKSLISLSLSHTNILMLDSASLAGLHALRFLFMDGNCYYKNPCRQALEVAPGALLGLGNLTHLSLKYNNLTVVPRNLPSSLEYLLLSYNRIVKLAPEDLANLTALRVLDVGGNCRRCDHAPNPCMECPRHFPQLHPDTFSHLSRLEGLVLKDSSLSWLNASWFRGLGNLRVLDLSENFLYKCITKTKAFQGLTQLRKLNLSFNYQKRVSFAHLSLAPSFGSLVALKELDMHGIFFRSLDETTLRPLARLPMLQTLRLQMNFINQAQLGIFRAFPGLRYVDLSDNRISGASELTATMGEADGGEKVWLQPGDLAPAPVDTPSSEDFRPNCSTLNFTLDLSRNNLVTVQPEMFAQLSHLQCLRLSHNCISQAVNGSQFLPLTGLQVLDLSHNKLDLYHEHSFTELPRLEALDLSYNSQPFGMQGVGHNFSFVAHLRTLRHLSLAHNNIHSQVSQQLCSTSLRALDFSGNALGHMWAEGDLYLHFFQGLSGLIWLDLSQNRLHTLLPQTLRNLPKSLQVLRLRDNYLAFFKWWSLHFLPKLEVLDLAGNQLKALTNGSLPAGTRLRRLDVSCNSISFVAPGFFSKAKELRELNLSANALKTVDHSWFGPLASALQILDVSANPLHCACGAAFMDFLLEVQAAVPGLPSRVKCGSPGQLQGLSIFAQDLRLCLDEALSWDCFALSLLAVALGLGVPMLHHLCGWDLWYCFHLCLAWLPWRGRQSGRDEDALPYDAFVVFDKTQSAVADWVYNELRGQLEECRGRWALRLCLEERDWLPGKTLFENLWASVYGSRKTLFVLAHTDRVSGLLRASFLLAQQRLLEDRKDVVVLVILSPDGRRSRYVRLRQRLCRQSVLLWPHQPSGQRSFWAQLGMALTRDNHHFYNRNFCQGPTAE
NOD2 RIPK2 PPI: NOD2-RIPK2 binding disruptors in cells, primary screen, fluorescence, CHO cells, BLA complementation; 0.38% of 360,000 active; inhibition, % at 4.98 µM; CCF4 ratio; Receptor-interacting serine/threonine-protein kinase 2 (Homo sapiens), O43353; in the data active means inhibition above about 21%;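 further: 0% = vehicle only and 100% = reference blocker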
IDE cell activ: human IDE activators in live cells, primary screen, fluorescence polarization, HEK cells, FAbeta-B substrate | Insulin-degrading enzyme (Homo sapiens), P14735 | FAbeta-B cleavage; 0% vehicle, 100% cell-free pure enzyme wells | activation, % at 5.96 µM | 0.073% of 340,000 active | AID 493087, 2011;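 active means activation above the mean of all tested compounds plus 3 SD, set per screening campaign, cut at about 17% in these data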
NOD2 RIPK2 conf: NOD2-RIPK2 binding disruptors, retest, confirmation, fluorescence, CHO cells, BLA complementation, triplicate; shares compounds with NOD2 RIPK2 PPI; CCF4 FRET; inhibition, % at 4.98 µM; 70% of 1,200 active; AID 624370, 2012;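 active means mean inhibition across replicates above a set limit taken from the earlier primary screen, cut at about 21% in these data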;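 further: 0% = DMSO-only wells and the high end = clavulanate BLA-blocked wells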
BLA counter: NOD2-RIPK2 counterscreen BLA reporter activity; shares compounds with NOD2 RIPK2 PPI; CHO BLA reporter, CCF4 FRET ratio; inhibition, % at 4.98 µM; 57% of 1,200 active;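 active means mean inhibition above the low-control mean inhibition plus three low-control SD, cut at about 11% in these data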;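 further: 0% = DMSO only wells and 100% = clavulanate high control wells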
An asterisk follows results filed as active; nt = no result shown.

SMILES	IDE inh	TLR4-MyD88 BLA	TLR9-MyD88 block	NOD2 RIPK2 PPI	IDE cell activ	NOD2 RIPK2 conf	BLA counter
COc1ccccc1N1C(=O)C2C(C(=O)c3ccccc3)=NN(c3ccc(C)cc3)C2C1=O (stereo not drawn)	9.0	nt	nt	26.6*	nt	66.7*	67.1*
O=C(NCc1ccccc1)C(c1cccc2ccccc12)n1c(=O)c(-c2cc3ccccc3[nH]2)nc2ccccc21 (stereo not drawn)	nt	nt	nt	43.1*	nt	40.8*	65.8*
O=C(Cn1nc(-c2ccccc2)c2ccccc2c1=O)Nc1ccc(F)cc1	-7.2	nt	-14.3	-3.4	5.1	nt	nt
Cc1ccc(C(=O)c2sc3nsc(C)c3c2N)cc1	0.8	4.9	16.6	24.2*	0.6	23.1*	25.6*
Cc1cc(OCCn2cc(/C(N)=N/O)c3ccccc32)ccc1Cl	-1.4	-15.3	4.3	23.1*	-1.1	10.6	7.5
O=C(Nc1nnc(SCc2ccccc2)s1)c1cccs1	5.8	-6.2	0.9	-9.3	-3.6	nt	nt
Cc1cc(SCCC(=O)O)nc2c(C)cccc12	4.4	4.1	-1.2	3.7	-0.1	nt	nt
O=c1[nH]c2cc3c(cc2cc1CN(Cc1nnnn1CC1CCCO1)C1CCCC1)OCO3 (stereo not drawn)	-5.4	-2.6	18.1	39.0*	10.8	-4.5	0.8
O=C(Cn1sc2ccccc2c1=O)Nc1ccc(F)cc1	nt	nt	10.6	24.8*	nt	25.2*	1.2
COc1ccc(/C=C/C(=O)c2cc(F)ccc2OC(=O)c2ccccc2OC)cc1OC	nt	12.7	3.7	22.0*	1.0	22.4*	1.1
C=C1C(=O)[C@]23C[C@H]1CCC2[C@]1(C)CCC[C@@](C)(C(=O)O)C1C[C@@H]3O (stereo partly drawn)	nt	nt	nt	22.2*	nt	32.7*	2.1
S=c1[nH]nc(COc2ccccc2)n1C1CCCCC1	0.4	-3.1	1.2	6.6	-15.0	nt	nt
O=C1C(Cl)=C(NC(=O)c2ccccc2)C(=O)C(Cl)=C1NC(=O)c1ccccc1	1.8	nt	7.2	53.8*	-32.5	67.8*	36.6*
Cc1ccc(C(=O)Nc2ccc(N3CCOCC3)cc2N2CCOCC2)cc1	-1.9	nt	-5.0	-12.8	1.0	nt	nt
CC(=O)Nc1ccc(Sc2ccc([N+](=O)[O-])o2)cc1	nt	nt	6.6	29.0*	0.9	46.8*	15.7*
CCOC(=O)Nc1cccc2ccccc12	3.7	15.9	-0.1	-21.1	-1.4	nt	nt
CC(C)NC(=O)CCNC(=O)c1ccc(F)cc1	-2.9	-4.8	5.5	0.0	1.2	nt	nt
CC(NC(=O)C1CCC1)c1ccccc1 (stereo not drawn)	0.3	-2.3	-10.4	-5.5	3.2	nt	nt
COc1ccc(-c2cc(C#N)nc(Cl)n2)cc1	4.1	nt	5.9	27.8*	5.0	39.9*	-1.4
Cc1ccc(S(=O)(=O)NCCC(=O)N2CCN(Cc3ccccc3)CC2)cc1	-5.5	-7.8	16.0	-3.0	1.2	nt	nt
COCc1cc([C@@H]2C[C@H]3CN(c4ccccc4)C(=O)[C@]34CCCN24)ccc1OC	2.5	-6.5	0.5	-2.8	6.1	nt	nt
Cc1c(O)ccc2cc(S(=O)(=O)c3ccccc3)c(=O)oc12	3.7	nt	-0.9	34.0*	0.0	33.4*	57.9*
COc1ccc(/C=C2\SC(=S)N(CC3CCCO3)C2=O)cc1 (stereo not drawn)	-2.2	nt	-1.0	-9.3	2.0	nt	nt
Cc1ccc(-c2nc(Nc3cccc(C)c3)sc2CC(=O)O)cc1	3.9	-2.2	7.5	4.9	2.4	nt	nt
O=C1/C(=C/c2ccc(O)c(O)c2)SC(=S)N1Nc1ccccc1	nt	5.6	3.2	0.1	-32.5	nt	nt
SMILES	IDE inh	TLR4-MyD88 BLA	TLR9-MyD88 block	NOD2 RIPK2 PPI	IDE cell activ	NOD2 RIPK2 conf	BLA counter
CCN(CC(=O)NC1CCS(=O)(=O)C1)S(=O)(=O)c1ccc(Cl)c(C(F)(F)F)c1 (stereo not drawn)	nt	nt	6.1	-2.6	2.6	nt	nt
COc1ccc(S(=O)(=O)Cc2ccc(C(=O)NCc3cccnc3)o2)cc1	0.7	0.5	-10.8	-16.9	5.5	nt	nt
CCc1nnc(NC(=O)CN2CCOCC2)s1	-4.7	-4.4	-4.8	1.1	2.7	nt	nt
COc1ccc(N2C(=O)CC(Sc3nnnn3-c3ccc(F)cc3)C2=O)cc1 (stereo not drawn)	-5.7	9.1	16.7	41.0*	-21.8	43.7*	12.0*
CC(=O)Nc1cccc(S(C)(=O)=O)c1	1.7	10.7	-9.7	21.3*	-1.2	-1.9	-4.2
Cc1ccc(/C(C#N)=C\c2ccc(N3CCOCC3)o2)cc1	0.0	12.3	14.8	41.8*	-23.3	31.9*	26.9*
O=C(COc1ccccc1)NCC1COc2ccccc2O1 (stereo not drawn)	-2.3	nt	-2.4	-10.4	1.9	nt	nt
Cc1ccc(-c2csc3nc(C)n(N)c(=O)c23)o1	-1.5	11.3	-1.6	-9.9	1.6	nt	nt
CC1=C(C(=O)Nc2ccccc2C)C2(CCCCC2)C(C(N)=O)C(=S)N1 (stereo not drawn)	-2.9	5.0	1.1	-8.5	1.2	nt	nt
CC(=O)Nc1ccc(S(=O)(=O)Nc2nc3ccccc3nc2Nc2cccc(O)c2)cc1	-0.8	nt	-5.5	9.7	0.1	nt	nt
Clc1nssc1=Nc1nncs1	6.1	nt	7.7	26.8*	-9.2	28.9*	2.9
O=c1[nH]c2cc3c(cc2cc1CN(CCc1ccccc1)Cc1nnnn1CC1CCCO1)OCO3 (stereo not drawn)	-3.8	-9.1	4.6	10.2	-0.5	nt	nt
CCOC(=O)C1=C(C)N(C)C(C)=C(C(=O)OCC)C1c1ccccc1	0.5	0.0	-25.4	53.0*	0.7	-8.0	-2.4
CC1CC(C)C(=NNC(N)=O)C(C(O)CC2CCC(=O)NC2=O)C1 (stereo not drawn)	nt	nt	-5.2	25.5*	0.1	2.4	0.1
COC(=O)[C@]1(Cc2ccccc2)N[C@H](CN(C)C(=O)C2CCCCC2)[C@@H]2C(=O)N(Cc3ccccc3)C(=O)[C@@H]21	-0.5	nt	8.4	9.8	-0.7	nt	nt
